Nine compounds from PubChem BioAssay (Tox21) can be followed below.

Assay [1] concerns the target Nuclear receptor subfamily 1 group I member 2 (Homo sapiens) (UniProt O75469). Briefly: CYP3A4 induction through human pregnane X receptor (PXR) by small molecules, qHTS assay (AID 1346984). Also: nearly all actives have a fitted effect of over 40% in size. In short, it runs like this:
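DPX-2 cells (HepG2 co-transfected with PXR and CYP3A4 promoter-luciferase) treated with compounds 24 h at 37C; luciferin-IPA CYP3A4 substrate 3uM final added for 3 h, then One-Glo; luminescence read. qHTS format.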
A general note: qHTS replaces the single test concentration by a dilution series.

Assay [2] shares this target. The assay can be described thus: Human pregnane X receptor (PXR) activation by small molecules, qHTS assay (AID 1346985). Also: nearly all actives have a fitted effect of over 40% in size. In short, it runs like this:
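DPX-2 cells (HepG2 co-transfected with a PXR response element and a CYP3A4-promoter luciferase construct) were seeded at 2,000 per well, rested 5 hr at 37C, then exposed to DMSO-dissolved compounds for 24 hr. Activation was read as luciferase luminescence.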

Assay [3] has as its target Cytochrome P450 2C19 (Homo sapiens) (UniProt P33261). Briefly: Cytochrome P450 Family 2 Subfamily C Member 19 (CYP2C19) small molecule antagonists: luciferase reporter qHTS assay (AID 1671197). Also: series mostly up to about 120 µM; nearly all actives have a fitted effect of over 65% in size. In short, it runs like this:
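CYP2C19 P450-Glo, 1536-well qHTS. Cpd + enzyme/proluciferin substrate 10 min RT; + NADPH regen, 37C 1 h; stop with luciferin detection reagent, 20 min RT, luminescence (RLU). Pos ctrl ketoconazole.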
Background: A reporter such as luciferase makes a cellular process visible.

In assay [4] the target is Cytochrome P450 2C9 (Homo sapiens) (UniProt P11712). The assay can be described thus: Cytochrome P450 Family 2 Subfamily C Member 9 (CYP2C9) small molecule antagonists: luciferase reporter qHTS assay (AID 1671198). Also: series mostly up to about 120 µM; nearly all actives have a fitted effect of over 50% in size. Summed up: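 P450-Glo proluciferin substrate with CYP2C9 enzyme; 10 min RT preincubation, then NADPH regeneration 1 h at 37C; luciferin detection reagent 20 min RT, luminescence in relative luminescence units.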
Chain of Cytochrome P450 2C9 (Homo sapiens) (P11712 whole entry, looked up): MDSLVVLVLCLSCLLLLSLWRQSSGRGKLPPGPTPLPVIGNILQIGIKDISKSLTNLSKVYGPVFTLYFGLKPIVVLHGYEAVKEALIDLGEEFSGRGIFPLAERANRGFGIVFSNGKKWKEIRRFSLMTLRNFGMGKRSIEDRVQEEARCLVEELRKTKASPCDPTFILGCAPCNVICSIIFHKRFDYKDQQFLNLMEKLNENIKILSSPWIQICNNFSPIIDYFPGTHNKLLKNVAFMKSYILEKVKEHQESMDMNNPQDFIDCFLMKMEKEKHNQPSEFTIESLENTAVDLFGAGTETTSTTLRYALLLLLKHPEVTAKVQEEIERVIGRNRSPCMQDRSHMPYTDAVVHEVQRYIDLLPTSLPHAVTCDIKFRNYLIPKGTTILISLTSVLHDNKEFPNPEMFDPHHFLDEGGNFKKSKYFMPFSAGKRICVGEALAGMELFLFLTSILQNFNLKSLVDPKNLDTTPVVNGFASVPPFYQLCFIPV

The target in assay [5] is Voltage-gated inwardly rectifying potassium channel KCNH2 (Homo sapiens) (UniProt Q12809). The assay can be described thus: Human Ether-a-go-go-Related Gene (hERG) channel small molecule antagonists: fluorescence cell-based qHTS assay (AID 1671200).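 Also: hERG-expressing U2OS cells given a thallium stimulus after FluxOR II dye loading; series mostly up to about 77 µM; nearly all actives have a fitted effect of over 50% in size.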 Summed up: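 Cell line hERG-U2OS; dye FluxOR II, 1 h RT dark; Tl+ stimulus; ex 480/em 540 nm, read each second for 2 min.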
Chain of Voltage-gated inwardly rectifying potassium channel KCNH2 (Homo sapiens) (Q12809 whole entry, looked up): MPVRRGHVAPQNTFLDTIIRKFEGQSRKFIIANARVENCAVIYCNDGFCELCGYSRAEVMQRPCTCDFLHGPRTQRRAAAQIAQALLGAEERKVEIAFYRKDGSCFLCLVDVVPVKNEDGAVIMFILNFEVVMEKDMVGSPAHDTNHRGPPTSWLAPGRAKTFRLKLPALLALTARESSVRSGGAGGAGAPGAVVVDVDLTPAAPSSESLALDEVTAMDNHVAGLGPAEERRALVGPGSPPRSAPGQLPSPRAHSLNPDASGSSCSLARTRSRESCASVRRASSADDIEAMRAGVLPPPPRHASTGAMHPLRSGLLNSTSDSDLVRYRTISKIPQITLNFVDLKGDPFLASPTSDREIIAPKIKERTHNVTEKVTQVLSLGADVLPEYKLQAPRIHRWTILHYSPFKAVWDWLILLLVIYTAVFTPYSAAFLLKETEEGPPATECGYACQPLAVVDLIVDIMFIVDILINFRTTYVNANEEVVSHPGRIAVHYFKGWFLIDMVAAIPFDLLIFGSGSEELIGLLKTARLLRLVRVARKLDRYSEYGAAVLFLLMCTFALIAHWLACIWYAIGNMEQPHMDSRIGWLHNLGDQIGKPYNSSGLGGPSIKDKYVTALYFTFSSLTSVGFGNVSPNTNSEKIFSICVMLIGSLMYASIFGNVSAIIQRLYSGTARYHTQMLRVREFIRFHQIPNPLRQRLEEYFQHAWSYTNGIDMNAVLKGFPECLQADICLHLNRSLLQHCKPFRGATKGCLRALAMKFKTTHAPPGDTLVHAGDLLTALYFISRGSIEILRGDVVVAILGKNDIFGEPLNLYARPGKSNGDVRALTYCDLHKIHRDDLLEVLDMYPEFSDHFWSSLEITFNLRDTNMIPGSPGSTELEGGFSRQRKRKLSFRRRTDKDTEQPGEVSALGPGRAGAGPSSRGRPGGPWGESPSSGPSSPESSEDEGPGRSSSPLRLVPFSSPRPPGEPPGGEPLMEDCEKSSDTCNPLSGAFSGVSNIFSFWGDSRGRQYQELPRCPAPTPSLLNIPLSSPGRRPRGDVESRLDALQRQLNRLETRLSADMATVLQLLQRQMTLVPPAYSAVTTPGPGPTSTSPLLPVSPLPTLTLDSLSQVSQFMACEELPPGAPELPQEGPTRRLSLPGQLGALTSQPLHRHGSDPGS

The target in assay [6] is Cytochrome P450 3A4 (Homo sapiens) (UniProt P08684). Briefly: Cytochrome P450 Family 3 Subfamily A Member 4 (CYP3A4) small molecule antagonists: luciferase reporter qHTS assay (AID 1671201). Also: series mostly up to about 120 µM; nearly all actives have a fitted effect of over 50% in size. In short, it runs like this:
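Room-temperature assay throughout: 10 min compound–enzyme/substrate preincubation, 1 h reaction after NADPH regeneration solution, 20 min detection. Luciferin formed from proluciferin substrate is quantified by luminescence.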

Assay [7] concerns the target Cytochrome P450 2D6 (Homo sapiens) (UniProt P10635). The assay can be described thus: Cytochrome P450 Family 2 Subfamily D Member 6 (CYP2D6) small molecule antagonists: luciferase reporter qHTS assay (AID 1671196). Also: nearly all actives have a fitted effect of over 50% in size. Also: potency is read from the fitted curve at half-maximal effect. As to activity change, negative = inhibition: series mostly up to about 120 µM. Summed up:
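CYP2D6 enzyme–substrate mix was held with compound for 10 min at room temperature, then NADPH regeneration solution was added and the reaction ran 1 h at room temperature. Luciferin product was detected by luminescence after 20 min with detection reagent.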

The target in assay [8] is Cytochrome P450 1A2 (Homo sapiens) (UniProt P05177). Briefly: Cytochrome P450 Family 1 Subfamily A Member 2 (CYP1A2) small molecule antagonists: luciferase reporter qHTS assay (AID 1671199). In short, it runs like this:
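Human CYP1A2 activity measured with a P450-Glo proluciferin substrate; compounds in DMSO preincubated 10 min at room temperature with enzyme-substrate mix, then NADPH regeneration system added for 1 h. Luciferin detection reagent, 20 min, luminescence read.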

Structures are written as SMILES. Records with an inconclusive call do not appear. A number with no mark means an inactive call. Calls of active or inactive are those of the source. Calls follow the shape of the dose curve; as a rule, active = well fitted curve in the direction sought with a large enough effect in the repeat runs; inconclusive = weak or mixed curves; inactive = no such curve, though single readings can be large; an effect the other way counts as inactive or inconclusive.
% is scaled to controls: 0 for no effect and ±100 for the full control effect.

Chain of Cytochrome P450 2C19 (Homo sapiens) (P33261 whole entry, looked up): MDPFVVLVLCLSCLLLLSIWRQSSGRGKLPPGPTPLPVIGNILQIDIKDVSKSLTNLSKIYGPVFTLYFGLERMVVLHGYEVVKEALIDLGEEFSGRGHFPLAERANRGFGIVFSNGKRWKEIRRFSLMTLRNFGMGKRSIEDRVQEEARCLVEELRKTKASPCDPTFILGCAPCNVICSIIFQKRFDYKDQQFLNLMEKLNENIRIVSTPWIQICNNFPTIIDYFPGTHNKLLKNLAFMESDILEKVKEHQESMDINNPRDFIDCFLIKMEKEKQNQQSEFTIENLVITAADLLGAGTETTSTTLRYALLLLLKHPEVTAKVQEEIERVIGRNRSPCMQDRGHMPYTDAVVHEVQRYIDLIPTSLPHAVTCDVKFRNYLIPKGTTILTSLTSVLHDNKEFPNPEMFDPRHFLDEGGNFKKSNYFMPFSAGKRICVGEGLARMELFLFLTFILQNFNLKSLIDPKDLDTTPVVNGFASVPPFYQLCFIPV
Chain of Cytochrome P450 3A4 (Homo sapiens) (P08684 whole entry, looked up): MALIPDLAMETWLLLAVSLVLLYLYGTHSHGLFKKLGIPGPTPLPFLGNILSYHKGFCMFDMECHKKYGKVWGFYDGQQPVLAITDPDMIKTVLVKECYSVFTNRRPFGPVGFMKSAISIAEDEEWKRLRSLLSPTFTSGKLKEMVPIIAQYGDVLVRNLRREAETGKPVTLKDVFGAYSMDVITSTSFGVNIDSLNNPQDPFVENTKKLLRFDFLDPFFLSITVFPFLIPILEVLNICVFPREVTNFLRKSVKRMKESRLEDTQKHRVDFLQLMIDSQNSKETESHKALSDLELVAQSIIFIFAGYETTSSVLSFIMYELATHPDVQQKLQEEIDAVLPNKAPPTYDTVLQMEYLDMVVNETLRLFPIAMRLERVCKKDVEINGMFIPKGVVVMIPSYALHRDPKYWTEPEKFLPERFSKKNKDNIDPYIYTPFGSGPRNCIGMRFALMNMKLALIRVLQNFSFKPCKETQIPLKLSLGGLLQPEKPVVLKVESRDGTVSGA
Chain of Cytochrome P450 1A2 (Homo sapiens) (P05177 whole entry, looked up): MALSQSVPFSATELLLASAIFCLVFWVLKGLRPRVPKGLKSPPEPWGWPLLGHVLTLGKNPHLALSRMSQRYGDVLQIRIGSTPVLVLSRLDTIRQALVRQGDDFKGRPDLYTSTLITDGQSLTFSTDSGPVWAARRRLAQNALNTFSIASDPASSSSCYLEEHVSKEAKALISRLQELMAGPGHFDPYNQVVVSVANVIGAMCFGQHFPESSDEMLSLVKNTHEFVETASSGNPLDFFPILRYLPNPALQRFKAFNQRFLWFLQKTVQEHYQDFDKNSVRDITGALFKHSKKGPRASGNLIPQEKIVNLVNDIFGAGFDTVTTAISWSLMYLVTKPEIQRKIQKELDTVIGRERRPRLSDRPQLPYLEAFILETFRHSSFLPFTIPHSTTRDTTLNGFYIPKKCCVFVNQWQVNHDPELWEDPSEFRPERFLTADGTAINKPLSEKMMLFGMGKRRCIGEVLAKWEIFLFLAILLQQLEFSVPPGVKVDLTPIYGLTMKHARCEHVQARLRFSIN
Chain of Cytochrome P450 2D6 (Homo sapiens) (P10635 whole entry, looked up): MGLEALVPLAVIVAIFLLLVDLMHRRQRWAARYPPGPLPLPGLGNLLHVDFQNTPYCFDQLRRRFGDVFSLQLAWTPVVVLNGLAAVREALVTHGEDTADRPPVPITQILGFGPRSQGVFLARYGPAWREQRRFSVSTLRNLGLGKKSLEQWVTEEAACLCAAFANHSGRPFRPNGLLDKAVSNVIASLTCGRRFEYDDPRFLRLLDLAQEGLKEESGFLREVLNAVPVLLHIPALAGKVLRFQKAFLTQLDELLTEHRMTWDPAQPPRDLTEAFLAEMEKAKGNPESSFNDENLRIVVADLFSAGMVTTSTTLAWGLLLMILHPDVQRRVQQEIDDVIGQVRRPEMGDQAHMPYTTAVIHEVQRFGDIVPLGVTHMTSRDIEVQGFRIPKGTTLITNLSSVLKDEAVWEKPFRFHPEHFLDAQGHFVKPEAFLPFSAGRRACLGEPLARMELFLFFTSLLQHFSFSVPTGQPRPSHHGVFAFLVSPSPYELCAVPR

On to `CC(O)CCCCn1c(=O)c2c(ncn2C)n(C)c1=O` (stereo unspecified), for which the call in assay [1] and in assay [2] was inactive. Further, the Potency entry in assay [3], in assay [4], in assay [5] and in assay [6] was “inactive” each time.
With `N[C@H]1C(O)O[C@H](CO)[C@@H](O)[C@@H]1O` (stereo partly specified), the call in assay [1] and in assay [2] was inactive. Moreover, the Potency in assay [7] is 30.9 µM (active). Further, the Potency result in assay [3], in assay [4], in assay [8] and in assay [6] was “inactive” throughout.
As for `O=S(=O)(O)c1cc(I)c(O)c2ncccc12`, the compound was classed as inactive in assay [1] and in assay [2]. In addition, the Potency result in assay [7], in assay [3], in assay [8] and in assay [5] was “inactive” throughout.
Consider `CN(C)CCc1c[nH]c2ccc(CS(=O)(=O)N3CCCC3)cc12`, for which the result in assay [1] and in assay [2] was inactive. The Potency result in assay [3], in assay [4], in assay [8] and in assay [6] was “inactive” in each case.
In the case of `CCN1CCN(C(=O)N[C@@H](C(=O)N[C@@H]2C(=O)N3C(C(=O)O)=C(CSc4nnnn4C)CS[C@H]23)c2ccc(O)cc2)C(=O)C1=O`, the result in assay [1] and in assay [2] was inactive. Moreover, the Potency entry in assay [7], in assay [4] and in assay [6] was “inactive” each time.
For the compound `O=C(O)P(=O)(O)O`, the compound was called inactive in assay [1] and in assay [2]. Further, the Potency result in assay [7], in assay [3], in assay [4], in assay [8], in assay [5] and in assay [6] was “inactive” each time.
With `Cc1ccc(S(=O)(=O)NC(=O)NN2CC3CCCC3C2)cc1` (stereo unspecified), the compound was classed as inactive in assay [1] and in assay [2]. Also, the Potency entry in assay [7], in assay [3], in assay [4] and in assay [8] was “inactive” each time.
For `NS(=O)(=O)c1cc2c(cc1C(F)(F)F)NCNS2(=O)=O`, the result in assay [1] and in assay [2] was inactive. Besides, the Potency entry in assay [7], in assay [4] and in assay [5] was “inactive” in each case.
As for `N=C(N)N1CCc2ccccc2C1`, the outcome in assay [1] and in assay [2] was inactive. For the same compound, the activity change, negative = inhibition in assay [7] is -15.2% [at 10.5 µM]; in assay [3] it was 22.1% [at 10.5 µM]; in assay [4], 6.48% [at 10.5 µM]; in assay [8], 0.421% [at 10.5 µM]; in assay [5], -6.17% [at 6.97 µM].
